Source: PubChem BioAssay
Only some compounds are listed: those with a hit (about 1.2% of all), similar ones and a draw of the others.
RGS7-Gao reg: regulators of human RGS7-Galphao interaction. P09471. Multiplexed bead flow cytometry, RGS7-Galphao binding; actives lie on both sides. binding response (% of control), % at 10 µM. 220,000 tested, 0.35% active. AID 1439; in the data active means binding response below about 49% or above about 150%; inconclusive means no clear call, values can overlap the other calls; inactive means in between;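 further: fluorescent Galphao held in activated GDP-AlF4 state binding bead-coupled RGS7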
Target sequence (P09471 whole entry, looked up): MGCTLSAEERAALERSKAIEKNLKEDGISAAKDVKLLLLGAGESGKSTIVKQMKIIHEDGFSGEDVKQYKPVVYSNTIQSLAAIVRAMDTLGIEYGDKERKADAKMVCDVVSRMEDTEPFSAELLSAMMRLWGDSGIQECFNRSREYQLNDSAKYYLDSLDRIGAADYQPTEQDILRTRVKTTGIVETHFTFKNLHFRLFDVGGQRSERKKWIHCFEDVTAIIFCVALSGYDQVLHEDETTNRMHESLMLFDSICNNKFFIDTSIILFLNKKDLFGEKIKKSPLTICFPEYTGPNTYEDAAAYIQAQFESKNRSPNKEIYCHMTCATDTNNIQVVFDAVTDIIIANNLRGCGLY
GSH bead fluor: compound fluoresces at 488/530 nm on GSH beads; GSH beads flow cytometry, compound fluorescence 488/530 nm; stronger effect = higher value; fluorescence (KMESF) at 10 µM; 190,000 tested, 0.25% active; AID 1776; in the data active means fluorescence above about 89;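 further: glutathione beads carrying GST-tagged Bcl family fusion proteins plus one bare bead set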
Avidin fluor: compound fluoresces at 488/530 nm on avidin beads. compound fluorescence 488/530 nm, flow cytometry; stronger effect = higher value. fluorescence (KMESF) at 10 µM. 220,000 tested, 0.38% active; in the data active means fluorescence above about 47
RGS8-Gao reg: human RGS8-Galphao interaction regulation; multiplexed bead flow cytometry, RGS8-Galphao binding; actives lie on both sides; response (percent of control binding), % at 10 µM; 220,000 tested, 0.34% active; AID 1423; in the data active means response below about 60% or above about 140%; inactive means in between;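 further: Galphao activated as the GDP aluminium fluoride complex binding bead-coupled RGS8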
RGS4-Gao reg: modulates binding of RGS4 to human Galphao; binding response (% of control), % at 10 µM; Multiplexed bead flow cytometry; actives lie on both sides; AID 1415; P09471; 220,000 tested, 0.33% active; in the data active means binding response below about 49% or above about 150%; inactive means in between;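 further: fluorescent Galphao activated with aluminum fluoride binding bead-coupled RGS4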
RGS16-Gao: RGS16-Galphao interaction regulator (human) | O15492+P09471 | bead-based flow cytometry RGS16-Galphao binding, fluorescence; actives lie on both sides | binding response (% of control), % at 10 µM | 220,000 tested, 0.38% active | AID 1441;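 further: Galphao activated by GDP with aluminum fluoride before binding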
Target sequence (O15492 whole entry, looked up): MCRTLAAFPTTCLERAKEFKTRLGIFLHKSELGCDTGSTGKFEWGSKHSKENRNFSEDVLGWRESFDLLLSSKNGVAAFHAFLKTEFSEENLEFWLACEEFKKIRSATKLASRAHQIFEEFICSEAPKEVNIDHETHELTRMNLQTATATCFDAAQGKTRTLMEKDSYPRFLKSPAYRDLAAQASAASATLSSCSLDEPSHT
Target sequence (P09471 whole entry, looked up): as the sequence (P09471 whole entry, looked up) above
RGS-Gao: modulates binding between human RGS4 and Galphao | shares compounds with RGS16-Gao | multiplexed bead flow cytometry, RGS–Galpha-o binding | RGS4–Galpha-o binding response, % at 10 µM | 1,600 tested, 99% active | AID 1504;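 further: fluorescently labeled Galpha-o bound to GDP with aluminium fluoride binding biotinylated RGS beads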
Avidin counter: interferes with biotinylated probe binding to avidin beads; shares compounds with RGS16-Gao; streptavidin beads, fluorescein-biotin binding, flow cytometry; inhibition, % at 10 µM; 1,700 tested, under 10 active; AID 1783;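 active means inhibition above 50%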;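 further: median green fluorescence of gated singlet beads compared with DMSO control wells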
RGS8-Gao single: confirmation of regulators of human RGS8-Galphao interaction; shares compounds with RGS16-Gao; bead-based flow cytometry RGS8-Galphao binding, fluorescence; actives lie on both sides; binding response (% of control), % at 10 µM; 1,700 tested, 3% active; in the data active means binding response below about 72% or above about 130%; inactive means in between;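 further: Galphao activated as GDP AlF4 complex before binding bead RGS8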
RGS7-Gao single: RGS7-Galphao interaction regulation, single point confirmation. shares compounds with RGS16-Gao. response (percent of control binding), % at 10 µM. bead-based flow cytometry RGS7-Galphao binding; actives lie on both sides. AID 1837. 1,700 tested, 7.8% active; in the data active means response below about 75% or above about 130%; inactive means in between;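 further: fluorescent Galphao activated with GDP and aluminum fluoride binding bead-coupled RGS7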
RGS16-Gao conf: RGS16-Galphao interaction regulation, single point confirmation; shares compounds with RGS16-Gao; bead-based flow cytometry, RGS16-Galphao binding; actives lie on both sides; response (% of control binding), % at 10 µM; 1,700 tested, 4% active; in the data active means response below about 74% or above about 130%; inactive means in between;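 further: Galphao activated as the GDP aluminium fluoride complex binding bead-coupled RGS16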
RGS4-Gao confirm: RGS4-Galphao interaction regulation, single point confirmation. 1,700 tested, 4% active. shares compounds with RGS16-Gao. RGS4-Galphao binding, multiplexed bead flow cytometry; actives lie on both sides. AID 1840. binding response (% of control), % at 10 µM; in the data active means binding response below about 74% or above about 130%; inactive means in between
RGS19-Gao conf: RGS19-Galphao interaction regulation, single point confirmation. shares compounds with RGS16-Gao. bead-based flow cytometry RGS19-Galphao binding; actives lie on both sides. response (percent of control binding), % at 10 µM. 1,700 tested, 5% active. AID 1841; in the data active means response below about 50% or above about 160%; inactive means in between
Hits are given with their value; . = inactive; ? = inconclusive; / = no result shown; [ ] = dose if it differs, or a comment. Unless noted, how the calls were made is not given here.

SMILES | RGS7-Gao reg | GSH bead fluor | Avidin fluor | RGS8-Gao reg | RGS4-Gao reg | RGS16-Gao | Avidin counter | RGS8-Gao single | RGS7-Gao single | RGS16-Gao conf | RGS4-Gao confirm | RGS19-Gao conf | others
CC(=O)Oc1ccc(C(=O)[C@H]2[C@H]3C(=O)N(c4ccc(C)cc4C)C(=O)[C@H]3[C@@H]3C=CC=NN32)cc1 | ? | / | . | . | . | . | / | / | / | / | / | /
COc1ccc(OCC(=O)N2CCN(S(=O)(=O)c3ccc(Cl)cc3)CC2)cc1 | . | . | . | 152[activator] | . | . | . | . | . | . | . | . | RGS-Gao=116
Clc1ccc(/C(Cc2nc3ccccc3[nH]2)=N\Nc2ccccc2)cc1 | . | . | . | . | . | . | / | / | / | / | / | /
CCCOc1ccc(OCCn2nc(C(=O)O)c3ccccc3c2=O)cc1 | . | . | . | . | . | . | / | / | / | / | / | /
O=C(CN1CCN(c2ncc(C(F)(F)F)cc2Cl)CC1)NC(=O)NCc1ccccc1 | . | . | . | . | . | . | / | / | / | / | / | /
CSC1=N/C(=C/c2cccnc2)C(=O)N1Cc1ccccc1 | ? | / | . | 12 | -9.4 | -5.1 | . | . | . | . | . | .
Cn1c(NCc2cc(Br)ccc2O)nc2ccccc21 | . | . | . | 141[activator] | . | . | . | . | 72 | . | . | . | RGS-Gao=119
O=C(CCC1CCCCC1)Nc1cccnc1 | / | . | / | / | / | / | . | . | . | . | . | .
CCn1cc(CCC(=O)O)c(C)n1 | . | . | . | 146[activator] | . | . | . | . | . | . | . | . | RGS-Gao=142
Cc1c(N2CCCC2)cc2c(c1NC(=O)c1ccccc1Cl)C(C)(C)CC2(C)C | ? | / | . | . | 156[activator] | . | . | . | . | . | . | .
CC1CCCCN1C(=O)Cn1cc(/C=C2/C(=O)Nc3ccccc32)c2ccccc21 (stereo not given) | 44 | . | . | 55 | 50 | . | . | . | . | . | . | .
COc1ccc(-c2cc(C(F)(F)F)nc(SCC(=O)N(C)Cc3cn(C)nc3C)n2)cc1OC | . | . | . | . | . | 0.0 | . | . | . | . | . | . | RGS-Gao=78
CC(CCOC1=NS(=O)(=O)c2ccccc21)NC(=O)C(=O)Nc1ccccc1 (stereo not given) | ? | / | . | . | 23 | . | . | 131[activator] | 556[activator] | 286[activator] | 466[activator] | 211[activator]
COc1ccc(-n2c(N)c(C(=O)Nc3c(C)n(C)n(-c4ccccc4)c3=O)c3nc4ccccc4nc32)cc1 | ? | / | 116 | 141.1[activator] | 315.3[activator] | 288.0[activator] | . | . | . | . | . | .
COc1ccccc1-n1c(-c2ccccc2)n[nH]c1=S | 158.6[activator] | . | . | . | . | . | . | . | 176.4[activator] | 136.6[activator] | 132.7[activator] | 156.5[activator] | RGS-Gao=105.8
Cc1ccc(-n2c(N)c(C(=O)Nc3c(C)n(C)n(-c4ccccc4)c3=O)c3nc4ccccc4nc32)cc1C | . | . | . | . | . | . | / | / | / | / | / | /
CC(C)(O)C1=NOC(c2ccccc2)C1 (stereo not given) | 338[activator] | . | 200 | . | . | . | . | . | . | . | . | . | RGS-Gao=133
COc1ccc(NC(=S)Nc2ccc(OCc3ccccc3)cc2)c(OC)c1 | 164.9[activator] | . | . | . | . | . | . | . | . | . | . | . | RGS-Gao=139.6
COCCCNC(=O)C1CCN(C(=O)c2cc3sccc3n2Cc2ccc(F)cc2)CC1 | . | . | . | . | . | . | / | / | / | / | / | /
COc1ccc(OCCOc2ccccc2[N+](=O)[O-])cc1 | . | . | . | . | . | 180[activator] | . | . | . | . | . | . | RGS-Gao=117
COC(=O)c1ccccc1NC(=O)CN1C(=O)CSC1=O | / | . | / | / | / | / | . | . | . | . | . | .
COc1ccc(CN(C)C2c3ccccc3-c3ccccc32)cc1 | . | . | . | . | . | 186[activator] | . | . | . | . | . | . | RGS-Gao=114
COc1ccc(C(=O)NCCn2ccc3ccccc32)c(OC)c1 | . | . | . | . | . | . | / | / | / | / | / | /
CCc1ccc[n+](-c2nc3ccccc3nc2C(=C=[N-])C#N)c1 | ? | / | . | . | . | . | / | / | / | / | / | /
O/N=C/c1ccc(OCc2ccccc2)c(Cl)c1 | . | . | . | . | . | . | / | / | / | / | / | /
SMILES | RGS7-Gao reg | GSH bead fluor | Avidin fluor | RGS8-Gao reg | RGS4-Gao reg | RGS16-Gao | Avidin counter | RGS8-Gao single | RGS7-Gao single | RGS16-Gao conf | RGS4-Gao confirm | RGS19-Gao conf | others
COc1ccc(-n2c(C)cc(-c3csc(N)n3)c2C)cc1 | -0.7 | . | . | 12.7 | 12.9 | 0.5 | . | . | . | . | . | .
COc1ccc(-c2cc(-c3n[nH]c(=S)n3-c3ccccc3OC)[nH]n2)cc1 | . | . | . | . | . | . | / | / | / | / | / | /
O=C(CNC(=O)/C(=C\c1ccccc1)NC(=O)c1ccc(Br)cc1)OCc1ccccc1 | . | . | . | . | . | . | / | / | / | / | / | /
COc1ccc(CC2(CO)CCN(Cc3ccc4nsnc4c3)CC2)cc1 | . | . | . | . | . | . | / | / | / | / | / | /
CCOc1ccc(NC(=O)Cn2sc3nc(C)cc(C)c3c2=O)cc1 | ? | / | . | . | . | . | / | / | / | / | / | /
Cc1nnc(SCc2ccccn2)n(N)c1=O | . | . | . | . | . | . | / | / | / | / | / | /
CC(C)(C)n1ncc2c(=O)n(CC(=O)NCc3ccccc3)cnc21 | . | . | . | . | . | . | / | / | / | / | / | /
CCOC(=O)c1cc(-c2ccc(F)cc2)n(CC(=O)NC(C)CC)c1C (stereo not given) | . | . | . | . | . | . | / | / | / | / | / | /
